# Most compounds without a hit are left out; they make up all but 4.1% or so of the library.
# hgDAF-12 ag: agonists of H. glycines DAF-12 nuclear receptor | HEK293 GAL4-hgDAF12 UAS-luciferase reporter, agonist luminescence; normalized to butyrate control | activation, % at 6.8 µM | hit rate 1.8% among 370,000 | AID 687014;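 active = activation above a cutoff set at the mean of all screened compounds plus 3 SD, cut at about 10% in these data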;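 note: 0% = DMSO wells and 100% = sodium butyrate wells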
# hcDAF-12 act: activators of H. contortus DAF-12 nuclear receptor. HEK293 hcDAF-12 lit1-tk-luc reporter, luminescence; 0% DMSO, 100% Δ7-dafachronic acid. activation, % at 6.8 µM. hit rate 1.4% among 370,000;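 active = activation above the mean of all tested compounds plus 3 SD, cut at about 5.5% in these data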;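 note: 100% = response to 3 µM Δ7-dafachronic acid high control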
# DAX1 inh-1: blocks DAX1 repression of SF-1 activated StAR promoter | HEK293T StAR-luciferase reporter, SF-1/DAX-1 repression relief | hit rate 1.1% among 370,000 | AID 652010 | inhibition, % at 6.8 µM;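 active = inhibition above the mean over all tested compounds plus 3 SD, cut at about 3.6% in these data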;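 note: 0% = DAX-1 cells with DMSO and 100% = cells lacking DAX-1 with DMSO; higher inhibition means more luminescence from relief of DAX-1 repression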
# DAX1 inh-2: inhibitors of human orphan nuclear receptor DAX1 (NR0B1) | P51843 | HEK293 Gal4-DAX1 luciferase reporter, luminescence | inhibition, % at 6.75 µM | hit rate 0.99% among 340,000;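 active = inhibition above the mean over all tested compounds plus 3 SD, cut at about 4.2% in these data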;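 note: 0% = DAX1-transfected cells with DMSO and 100% = empty-vector control cells with DMSO; inhibition shows as a rise in luminescence from relieved DAX1 repression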
# Target sequence (P51843 207-470 limits assumed): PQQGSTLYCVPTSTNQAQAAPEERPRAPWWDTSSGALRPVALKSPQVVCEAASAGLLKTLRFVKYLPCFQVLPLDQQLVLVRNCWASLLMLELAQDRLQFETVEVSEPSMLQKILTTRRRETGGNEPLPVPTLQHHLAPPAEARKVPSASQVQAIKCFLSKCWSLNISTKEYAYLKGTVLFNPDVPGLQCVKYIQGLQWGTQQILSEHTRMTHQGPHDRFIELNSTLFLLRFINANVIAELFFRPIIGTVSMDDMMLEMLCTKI
# ssDAF-12 act: activates DAF-12 receptor from parasite S. stercoralis | AID 652126 | activation, % at 6.8 µM | hit rate 1% among 370,000 | HEK293 ssDAF-12/GRIP1 lit1-tk-luc reporter, luminescence; % of 3 µM dafachronic acid response;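 active = activation above the mean over all tested compounds plus 3 SD, cut at about 0.9% in these data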;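 note: 0% = DMSO-only wells and 100% = 3 µM delta7-dafachronic acid wells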
# * = called active by the depositor; . = not tested or not shown.
SMILES,hgDAF-12 ag,hcDAF-12 act,DAX1 inh-1,DAX1 inh-2,ssDAF-12 act
COc1ccc(/C=C/C(=O)Oc2ccc(/C=N/NC(=O)c3ccccc3)cc2)cc1OC,6,0,0,4.2*,0
Cn1c2ccccc2c2cc(C(=O)O)ccc21,0,5.9*,2,1,0
O=C(Cc1cccc2ccccc12)Nc1ccc(Br)cc1C(=O)O,1,-1,0,5.6*,-1
Cc1cc(Nc2cc(F)c(F)c(F)c2)cc(=O)n1-c1cc(F)c(F)c(F)c1,1,1,0,.,-1
COC(=O)CCC(=O)c1oc2ccccc2c1NC(=O)CCCN1C(=O)c2ccccc2C1=O,0,0,1,0,-1
COC(=O)c1ccc(S(=O)(=O)N2CCC(NC(=O)CCc3ccccc3)CC2)cc1,1,-1,1,.,-1
COC(=O)[C@H](CC(C)C)N(CCc1cn(Cc2ccc(C)cc2)nn1)S(=O)(=O)c1ccc(F)cc1Br,1,-2,0,.,-2
C[C@@H]1C=CCCO[C@]12C(=O)N(Cc1ccc(F)cc1)c1cccc(Br)c12,-4,-1,1,.,-1
Cc1c(OCC(=O)N[C@@H](Cc2ccccc2)C(=O)O)ccc2c3c(c(=O)oc12)CCC3,0,-2,0,2,-1
CCc1nnc(NC(=O)CCn2cnc3ccccc3c2=O)s1,-3,-2,0,.,1.0*
Cc1c(Cl)c([N+](=O)[O-])nn1CC(=O)N1CCN(Cc2ccccc2)CC1,0,-1,-1,4.4*,-1
S=c1[nH]nc(-c2ccncc2)n1/N=C/C(Cl)=C\c1ccccc1,12*,1,1,0,-1
Cc1cnc(C(=O)Nc2ccc(C(C)C)cc2)cn1,12*,2,2,1,-1
COC(=O)C1CN(Cc2ccc(F)cc2)CCS(=O)(=O)N1Cc1ccc(C)cc1 (centres undefined),-2,-1,-1,.,-2
Nc1ccc2oc3ccc(N)cc3c(=O)c2c1,11*,5.6*,4.2*,0,1
CC1Cc2c([nH]c3ccccc23)C2c3ccccc3CN12 (centres undefined),0,4,0,2,0
COc1cccc(CNC(=O)[C@H]2CCCN2C(=O)[C@H]2CCCN2C(=O)c2ccc(C)c(C)c2)c1,0,-2,-2,.,-1
CCCc1cc(C(=O)Nc2cc(OC)c(Cl)cc2OC)no1,-2,6.5*,0,2,1
COc1ccc2c(n1)Sc1nc3ccccc3nc1N2,4,2,-2,5.5*,1
COC(=O)[C@H](Cc1ccccc1)NC(=O)[C@H]1C[C@@]2(N3CCCC3)c3ccccc3N(C(=O)OC(C)(C)C)[C@H]2N1C(=O)OC(C)(C)C,-3,2,0,.,-2
Cc1csc(NC(=O)c2sccc2C)n1,12*,5,2,3,0
COc1ccc(N2CCN(C(=O)c3cc4c(-c5ccc(Cl)cc5)nn(C)c4s3)CC2)cc1,-3,6.0*,0,2,0
Cc1ccc(-n2c(COc3ccccc3)nnc2SCC(=O)Nc2ccc3c(c2)OCO3)cc1,-1,0,-2,.,-1
Cc1ccc(Nc2nc(CSc3nnc(-c4ccc(F)cc4)n3C)cs2)cc1,11*,4,2,0,-1
O=C(O)c1ccc(-n2ncc3c2/C(=C\c2cccc([N+](=O)[O-])c2)CC3)cc1,3,1,0,2,-1
SMILES,hgDAF-12 ag,hcDAF-12 act,DAX1 inh-1,DAX1 inh-2,ssDAF-12 act
Cc1ccnc(SCc2cn3c(C)cc(C)nc3n2)n1,1,-1,0,-1,-1
O=C(N/N=C\c1ccc(-c2cccc(Cl)c2)o1)C(=O)NC1CCCC1,0,0,0,7.0*,-1
COc1ccc(CCNC(=O)c2cnccn2)cc1,-1,1,1,0,-2
CN1c2ccc(C#CC3CC3)cc2[C@@H]2[C@@H](CCN2C(=O)C2CCOCC2)[C@H]1CO,1,-3,0,.,-2
COc1ccc(/C=C2\SC(N)=NC2=O)cc1,5,-1,-1,4.9*,-1
COC(=O)c1ccc2nc(-c3cccc(Br)c3)c(Cc3ccsc3)n2c1,0,0,3.8*,.,-1
COc1ccc(NC(=O)COC(=O)c2ccc3ccccc3n2)cc1,2,3,1,0,1
Cc1ccc(NC(=O)c2cc(-c3ccccc3)nn2-c2ccccc2)cc1,-2,-1,-1,-2,-2
Cc1cc2nc(C(C)(C)C)c(Cc3ccsc3)n2c(C)c1Br,1,3,4.1*,.,0
O=C(C1CCC(CNc2c(N3CCCCC3)c(=O)c2=O)CC1)N1CCN(C2CCCCC2)CC1 (centres undefined),-1,-1,1,4.4*,-2
Cc1sc(NC(=S)Nc2ccc(F)cc2)c(C(N)=O)c1C,1,2,0,0,-1
NC(=O)c1ccccc1NCC(=O)c1ccc(Cl)cc1,1,2,0,2,-1
Cc1ccsc1C(=O)OCC(=O)NC1CCCCC1,11*,3,3,2,0
O=C(/C=C/c1cccs1)c1ccc(N2CCOCC2)cc1,11*,3,1,3,0
COc1ccc(C2=NS(=O)(=O)N(C)C(C(=O)N3CCc4ccccc4C3)=C2)cc1OC,-3,-2,-4,-2,-1
COC(=O)[C@]12C[C@H](CC(=O)NCc3ccc(OC)c(OC)c3)C(=O)N(Cc3ccco3)C1=C[C@H](C(C)C)O[C@@H]2C1CC1,3,-2,1,.,-1
O=C(Cn1cc2c(n1)CCCCC2)N1CCc2ccccc21,3,6.3*,1,2,0
CC(C)(C)C(=O)OC12CCCN(C1)/C(=C/c1ccc(C#N)cc1)C2 (centres undefined),-1,1,0,.,0
NC(=O)C(=O)NCCCN1CCOCC1,4,-1,1,0,-1
COc1ccc(Cl)cc1N1C(=O)CC(Sc2ccccc2N)C1=O (centres undefined),3,-1,0,1,1.6*
CCOC(=O)/C(C#N)=C/c1cn(CCC(=O)O)nc1-c1ccc(OC)cc1,0,-1,0,6.6*,-1
CC(C)Oc1ccc(-c2csc(N3CCC(C(N)=O)CC3)n2)cc1,11*,-3,.,.,-1
C/C(=N/NC(=O)c1ccc(Br)o1)c1cccc(NC(=O)c2ccc(C)o2)c1,10,1,1,3,0
O=C(O)c1ccc(-n2ncc3c2/C(=C/c2cccc([N+](=O)[O-])c2)CC3)cc1,0,4,0,0,0.9*
O=C(O)c1ccc(-c2nnc(-c3ccc([N+](=O)[O-])cc3)o2)cc1,1,0,0,0,-1
Nc1ccc2nc(-c3ccccc3)cnc2c1,7,5,1,3,0
